Experiment [1] is described as follows: antimalarial activity against Dd2 strain (AID 2302;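 active = growth inhibition above 50% at the single 2 µM test dose, taken to imply half-maximal potency below 2 µM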;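 note: 0% = DMSO untreated growth and 100% = chloroquine plus artemisinin killed control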). Conditions: P. falciparum Dd2 in RBCs, LDH growth readout, 72 h; at 2 µM; stronger effect = higher value.
Experiment [2] can be described thus: HepG2 cytotoxicity, primary screen, cytotoxicity control for P. falciparum antimalarial project, cell-based, ATP luminescence (AID 2303;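 active = inhibition above 50%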;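 note: 0% = DMSO wells and 100% = digitonin-killed cells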). Conditions: HepG2 viability, 24-48 h, at 10 µM, stronger effect = higher value.
The target of experiment [3] is L-lactate dehydrogenase (Plasmodium falciparum (isolate CDC / Honduras)) (UniProt Q27743). As to the kind of experiment: PfLDH activity inhibition – cell lysate, 3D7 strain, counter-screen for P. falciparum growth inhibition project (AID 2304).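 Note: 0% = vehicle and 100% = reference inhibitor.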 As to conditions: P. falciparum 3D7 crude extract, LDH APAD/NBT absorbance; at 2 µM; stronger effect = higher value. A general note: A counterscreen serves to expose hits that act by an unwanted route or on another target.
Sequence of L-lactate dehydrogenase (Plasmodium falciparum (isolate CDC / Honduras)) (Q27743 whole entry, looked up): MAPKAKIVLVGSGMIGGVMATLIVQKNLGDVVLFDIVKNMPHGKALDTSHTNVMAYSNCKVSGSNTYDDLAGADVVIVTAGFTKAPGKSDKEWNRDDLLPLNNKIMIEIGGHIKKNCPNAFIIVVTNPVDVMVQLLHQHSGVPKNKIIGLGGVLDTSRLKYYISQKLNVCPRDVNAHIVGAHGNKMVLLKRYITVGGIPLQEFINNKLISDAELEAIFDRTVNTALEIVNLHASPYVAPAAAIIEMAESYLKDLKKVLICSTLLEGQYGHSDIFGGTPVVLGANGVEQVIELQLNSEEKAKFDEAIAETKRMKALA

Experiment [4] is described as follows: inhibition of 3D7 malaria parasite growth – strain 3D7 (AID 2306).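 Note: 0% = DMSO wells and 100% = chloroquine plus artemisinin control wells.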 Conditions: P. falciparum 3D7 erythrocytic growth, LDH absorbance, 72 h; at 2 µM; stronger effect = higher value.
The target in experiment [5] is Calcium-dependent protein kinase 1 (Plasmodium falciparum (isolate 3D7)) (UniProt P62344). Description: PfCDPK1 kinase inhibitors, biochemical, TCAMS library (AID 1159585; cut-off not given, nearly all actives have IC50 up to about 0.98 µM;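 note: inhibitors leave more ATP so luminescence rises with inhibition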). Conditions: recombinant PfCDPK1, Kinase-Glo ATP depletion luminescence.
Sequence of Calcium-dependent protein kinase 1 (Plasmodium falciparum (isolate 3D7)) (P62344 whole entry, looked up): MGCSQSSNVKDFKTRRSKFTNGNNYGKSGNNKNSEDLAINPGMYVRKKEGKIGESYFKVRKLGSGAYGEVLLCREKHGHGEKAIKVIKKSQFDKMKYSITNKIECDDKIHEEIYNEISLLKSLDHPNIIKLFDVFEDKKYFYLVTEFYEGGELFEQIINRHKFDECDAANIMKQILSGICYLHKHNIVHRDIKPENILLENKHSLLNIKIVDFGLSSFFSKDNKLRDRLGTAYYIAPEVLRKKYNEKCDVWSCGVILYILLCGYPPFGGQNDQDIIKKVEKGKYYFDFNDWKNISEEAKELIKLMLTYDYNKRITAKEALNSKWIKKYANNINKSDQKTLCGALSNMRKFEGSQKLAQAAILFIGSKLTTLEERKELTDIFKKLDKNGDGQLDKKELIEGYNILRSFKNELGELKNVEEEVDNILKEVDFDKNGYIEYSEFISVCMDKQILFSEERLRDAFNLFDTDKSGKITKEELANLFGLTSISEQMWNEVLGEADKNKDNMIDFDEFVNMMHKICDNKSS
Experiment [6] addresses Plasmodium falciparum protein kinase 6 (PK6, PF3D7_1337100) (UniProt Q8IDW1). As to the kind of experiment: PfPK6 kinase inhibitors, biochemical, TCAMS library (AID 1159586). Conditions: recombinant PfPK6, Kinase-Glo ATP depletion luminescence. For orientation: Kinase-Glo measures the ATP left after a reaction by luminescence.
The target of experiment [7] is Protein kinase 7 (PK7), Plasmodium falciparum 3D7 (PF3D7_0213400) (UniProt Q7YTF7). Description: inhibition of Plasmodium PK7 catalytic activity – biochemical, TCAMS antimalarial set, Kinase-Glo luminescence (AID 1159587). Conditions: recombinant PfPK7, Kinase-Glo ATP depletion luminescence.
Sequence of Protein kinase 7 (PK7), Plasmodium falciparum 3D7 (PF3D7_0213400) (Q7YTF7 1-343): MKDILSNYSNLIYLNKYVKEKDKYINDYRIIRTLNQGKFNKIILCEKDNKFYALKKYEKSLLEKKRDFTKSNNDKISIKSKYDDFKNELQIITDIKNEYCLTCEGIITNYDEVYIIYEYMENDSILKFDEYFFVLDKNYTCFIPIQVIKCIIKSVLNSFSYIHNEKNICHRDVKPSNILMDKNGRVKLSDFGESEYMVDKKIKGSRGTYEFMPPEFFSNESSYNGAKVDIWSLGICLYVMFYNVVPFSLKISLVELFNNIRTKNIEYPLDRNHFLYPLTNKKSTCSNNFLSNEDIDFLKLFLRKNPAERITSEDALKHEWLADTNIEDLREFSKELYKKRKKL
Experiment [8] deals with Calcium-dependent protein kinase 4 (Plasmodium falciparum (isolate 3D7)) (UniProt Q8IBS5). Description: PfCDPK4 kinase inhibitors, biochemical, TCAMS library (AID 1159588; cut-off not given, nearly all actives have IC50 up to about 0.91 µM). Conditions: recombinant PfCDPK4, Kinase-Glo ATP depletion luminescence.
Sequence of Calcium-dependent protein kinase 4 (Plasmodium falciparum (isolate 3D7)) (Q8IBS5 whole entry, looked up): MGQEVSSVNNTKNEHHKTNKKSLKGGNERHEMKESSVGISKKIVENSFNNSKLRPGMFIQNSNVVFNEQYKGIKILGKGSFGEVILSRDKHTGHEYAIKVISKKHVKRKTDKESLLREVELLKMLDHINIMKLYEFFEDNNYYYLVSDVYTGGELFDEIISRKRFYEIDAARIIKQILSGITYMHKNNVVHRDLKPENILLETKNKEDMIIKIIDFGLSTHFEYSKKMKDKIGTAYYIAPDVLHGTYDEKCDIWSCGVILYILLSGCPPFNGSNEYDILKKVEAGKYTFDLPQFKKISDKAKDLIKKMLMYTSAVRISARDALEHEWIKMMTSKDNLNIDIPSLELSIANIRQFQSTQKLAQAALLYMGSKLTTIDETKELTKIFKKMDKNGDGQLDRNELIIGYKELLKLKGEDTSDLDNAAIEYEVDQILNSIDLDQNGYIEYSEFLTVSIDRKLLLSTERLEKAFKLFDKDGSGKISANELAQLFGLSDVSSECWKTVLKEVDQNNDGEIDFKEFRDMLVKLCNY

Unmarked numbers belong to inactive results. For some of these results: Measured potencies and affinities stand elsewhere. The source made the active and inactive calls. Unless noted, the rule behind the calls is not given here.

As a reminder, the inhibition is the relative decrease from the control value, in per cent.

Sequence of Plasmodium falciparum protein kinase 6 (PK6, PF3D7_1337100) (Q8IDW1 1-305): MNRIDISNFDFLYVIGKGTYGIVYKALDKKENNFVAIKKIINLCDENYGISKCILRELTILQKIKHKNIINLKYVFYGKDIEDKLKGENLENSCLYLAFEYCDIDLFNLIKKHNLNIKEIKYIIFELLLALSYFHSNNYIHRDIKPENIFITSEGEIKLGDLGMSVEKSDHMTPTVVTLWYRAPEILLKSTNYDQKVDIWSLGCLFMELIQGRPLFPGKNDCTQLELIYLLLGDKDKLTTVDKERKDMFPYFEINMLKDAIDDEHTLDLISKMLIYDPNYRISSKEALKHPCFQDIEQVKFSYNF

Regarding `O=C(NCCc1ccccc1F)c1ccc(N2CCN(c3ccncc3)CC2)cn1`, the growth inhibition is 18% in experiment [1] and 93% (active) in experiment [4]. For the same compound, the results for the inhibition in experiment [2] and in experiment [3] were 8% and -2%, respectively. Besides, the result in experiment [5], in experiment [6], in experiment [7] and in experiment [8] was inactive.
For `CC(C)C[C@H](NC(=O)c1cccc(F)c1)C(=O)N[C@H](/C=N/NC(=O)c1ccccc1)CCc1ccccc1`, the growth inhibition in experiment [1] is 71% (active); in experiment [4], 93% (active). For the same compound, the figures for the inhibition in experiment [2] and in experiment [3] were 0% and 2%, respectively. Further, the outcome in experiment [5], in experiment [6], in experiment [7] and in experiment [8] was inactive.
As for `O=C(NCCCCN1CC=C(c2ccc3c(c2OCC2CC2)CCCC3)CC1)c1ccc(-c2ccc(C(F)(F)F)cc2)cc1`, the growth inhibition in experiment [1] is 60% (active); in experiment [4], 93% (active). Also, the inhibition is 25% in experiment [2] and -10% in experiment [3]. The outcome in experiment [5], in experiment [6], in experiment [7] and in experiment [8] was inactive.
Turning to `O=C(/C=C/c1ccc(Cl)c(Cl)c1)NCCCCCN1CCC(NC(=O)Nc2ccc(Cl)cc2F)CC1`, the growth inhibition in experiment [1] is 40%; in experiment [4], 101% (active). Also, the inhibition in experiment [2] was 100% (active); in experiment [3] it was -8%. Also, the result in experiment [5], in experiment [6], in experiment [7] and in experiment [8] was inactive.
As for `Cc1cccc2[nH]c(-c3ccc(-c4ccc(CN5CCN(c6ccncc6)CC5)cc4)cc3)nc12`, the results for the growth inhibition in experiment [1] and in experiment [4] were 100% (active) and 102% (active), respectively. The figures for the inhibition in experiment [2] and in experiment [3] were 98% (active) and 3%, respectively. For the same compound, the result in experiment [5], in experiment [6], in experiment [7] and in experiment [8] was inactive.
For the compound `COc1ccccc1C(=O)C1CCCN(C(=O)c2ccccc2C(F)(F)F)C1` (stereo not given), the growth inhibition was 84% (active) in experiment [1] and 91% (active) in experiment [4]. Also, the values for the inhibition in experiment [2] and in experiment [3] were -9% and -4%, respectively. Moreover, the result in experiment [5], in experiment [6], in experiment [7] and in experiment [8] was inactive.
Consider `c1ccc(CN2CCc3cc4nccc(N5CCNCC5)c4cc32)cc1`, for which the growth inhibition in experiment [1] was 99% (active); in experiment [4], 100% (active). For the same compound, the inhibition is 9% in experiment [2] and -4% in experiment [3]. Further, the outcome in experiment [5], in experiment [6], in experiment [7] and in experiment [8] was inactive.
On to `CCC(C)NS(=O)(=O)c1ccc2nc(Nc3ccc(C)c(Cl)c3)n([C@H](C)C(C)(C)C)c2c1` (stereo not given in full), for which the growth inhibition was 100% (active) in experiment [1] and 98% (active) in experiment [4]. The values for the inhibition in experiment [2] and in experiment [3] were 8% and -5%, respectively. Moreover, the outcome in experiment [5], in experiment [6], in experiment [7] and in experiment [8] was inactive.
With `c1ccc(COc2ccccc2COc2ccccc2-c2ccc3cccnc3n2)cc1`, the results for the growth inhibition in experiment [1] and in experiment [4] were 95% (active) and 87% (active), respectively. The inhibition is -6% in experiment [2] and 5% in experiment [3]. For the same compound, the result in experiment [5], in experiment [6], in experiment [7] and in experiment [8] was inactive.
In the case of `Nc1ccc(-c2cnc3[nH]cc(-c4ccc(C(=O)O)cc4)c3c2)cn1`, the growth inhibition in experiment [1] was 99% (active); in experiment [4], 97% (active). Further, the inhibition in experiment [2] was 48%; in experiment [3], 1%. The result in experiment [5], in experiment [6], in experiment [7] and in experiment [8] was inactive.
With `CC(C)C1=CC(=NOS(=O)(=O)c2ccccc2)C=C(C(C)C)C1=O`, the growth inhibition in experiment [1] is 74% (active); in experiment [4] it was 92% (active). For the same compound, the inhibition in experiment [2] was 23%; in experiment [3], -3%. Further, the result in experiment [5], in experiment [6], in experiment [7] and in experiment [8] was inactive.
Turning to `COCc1cc(C)nc2sc(C(=O)Nc3cc(C(C)(C)C)ccc3O)c(N)c12`, the growth inhibition is 57% (active) in experiment [1] and 85% (active) in experiment [4]. In addition, the inhibition is -9% in experiment [2] and -2% in experiment [3]. In addition, the result in experiment [5], in experiment [6], in experiment [7] and in experiment [8] was inactive.
For `O=C(N[C@@H](Cc1ccccc1)C(=O)NC1CCCCC1)c1ccc(O)c(-c2cccc(C(F)(F)F)c2)c1`, the growth inhibition in experiment [1] was 36%; in experiment [4] it was 96% (active). Besides, the values for the inhibition in experiment [2] and in experiment [3] were 11% and -2%, respectively. For the same compound, the result in experiment [5], in experiment [6], in experiment [7] and in experiment [8] was inactive.
`COc1cccc(Nc2nc(Nc3cccc(C#N)c3)cc(-c3ccncc3)n2)c1`: the growth inhibition in experiment [1] is 46%; in experiment [4], 100% (active). Further, the inhibition in experiment [2] was 28%; in experiment [3] it was 1%. Besides, the result in experiment [5], in experiment [6], in experiment [7] and in experiment [8] was inactive.
In the case of `OCCN1CCN(Cc2ccc(-c3ccc(-c4nc5ccc(C(F)(F)F)cc5[nH]4)s3)cc2)CC1`, the growth inhibition in experiment [1] is 99% (active); in experiment [4], 101% (active). Further, the inhibition in experiment [2] was 65% (active); in experiment [3], -7%. For the same compound, the result in experiment [5], in experiment [6], in experiment [7] and in experiment [8] was inactive.
`O=C(/C=C/c1ccc(I)cc1)NCCCCCN1CCC(c2c[nH]c3ccccc23)CC1`: the growth inhibition is 2% in experiment [1] and 95% (active) in experiment [4]. For the same compound, the inhibition was 43% in experiment [2] and -4% in experiment [3]. Also, the outcome in experiment [5], in experiment [6], in experiment [7] and in experiment [8] was inactive.
Consider `O=C(Nc1ccccc1)c1ccc(N2CCC(COc3cccc(C(F)(F)F)c3)CC2)nc1`, for which the growth inhibition in experiment [1] was 83% (active); in experiment [4], 96% (active). Moreover, the figures for the inhibition in experiment [2] and in experiment [3] were 11% and -3%, respectively. The outcome in experiment [5], in experiment [6], in experiment [7] and in experiment [8] was inactive.
As for `COc1ccc(-c2ccc(NC(=O)c3cccc(Cl)c3)cc2)cc1CNC(C)C`, the results for the growth inhibition in experiment [1] and in experiment [4] were 88% (active) and 100% (active), respectively. In addition, the inhibition in experiment [2] was 26%; in experiment [3], 1%. Also, the outcome in experiment [5], in experiment [6], in experiment [7] and in experiment [8] was inactive.
In the case of `COc1cc(CNC[C@@H](O)[C@H](Cc2ccccc2)NC(=O)c2cc(C3CCCC3)cc(N3CCCCS3(=O)=O)c2)cc(OC)c1`, the growth inhibition is 96% (active) in experiment [1] and 98% (active) in experiment [4]. Besides, the inhibition in experiment [2] is 16%; in experiment [3], 4%. In addition, the outcome in experiment [5], in experiment [6], in experiment [7] and in experiment [8] was inactive.
In the case of `CCCCN=C(N)c1ccc(OCCCCCOc2ccc(C(N)=NCCCC)cc2)cc1`, the growth inhibition in experiment [1] and in experiment [4] was 99% (active) throughout. Further, the inhibition in experiment [2] is 19%; in experiment [3] it was -4%. Also, the outcome in experiment [5], in experiment [6], in experiment [7] and in experiment [8] was inactive.
